# ± gives the standard deviation of the averaged measurements.
# How the values were obtained:
# Assay in all cases: promoter activity interaction Z-score (Lux/OD deviation from empty-vector control); higher = stronger promoter induction by the compound
# [1] = tested on: E. coli BW25113 acrABp lux reporter
# In short: (§1)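 Reporter strains of E. coli BW25113 grew at 37°C in 40 µl LB Lennox in 384-well plates. Readings of OD600 and luminescence were taken every 30 min over 12 h, integrated over 0–8 h (wild type) or 1–9 h (deletion strains), and wells below 10% of the median growth value were excluded. Scores are Z-transformed residuals of growth-normalised luminescence from a fit against a control.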
# [2] = tested on: E. coli BW25113 micFp lux reporter
# In short: as §1
# [3] = tested on: E. coli BW25113 ompFp lux reporter
# In short: as §1
# [4] = tested on: E. coli BW25113 robp lux reporter
# In short: as §1
# [5] = tested on: E. coli BW25113 soxSp lux reporter
# In short: as §1
# [6] = tested on: E. coli BW25113 tolCp lux reporter
# In short: as §1
# [7] = 0.26 µg/ml, genetic background: wild type
# [8] = 0.26 µg/ml, genetic background: ΔmarA
# [9] = 0.26 µg/ml, genetic background: Δrob
# [10] = 0.26 µg/ml, genetic background: ΔsoxS
# [11] = 0.52 µg/ml, genetic background: wild type
# [12] = 0.52 µg/ml, genetic background: ΔmarA
# [13] = 0.52 µg/ml, genetic background: Δrob
# [14] = 0.52 µg/ml, genetic background: ΔsoxS
# [15] = 1 µg/ml, genetic background: wild type
# [16] = 1 µg/ml, genetic background: ΔmarA
# [17] = 1 µg/ml, genetic background: Δrob
# [18] = 1 µg/ml, genetic background: ΔsoxS
# [19] = 2.1 µg/ml, genetic background: wild type
# [20] = 2.1 µg/ml, genetic background: ΔmarA
# [21] = 2.1 µg/ml, genetic background: Δrob
# [22] = 2.1 µg/ml, genetic background: ΔsoxS
compound,measurement,setting,value
CCC[C@@H]1C[C@@H](C(=O)N[C@@H]([C@H]2O[C@H](SC)[C@H](O)[C@@H](O)[C@H]2O)[C@H](C)Cl)N(C)C1 [Clindamycin],promoter activity interaction Z-score,[1]; [7],0.462 ± 0.13
same,promoter activity interaction Z-score,[1]; [8],0.688 ± 0.64
same,promoter activity interaction Z-score,[1]; [9],0.443 ± 0.12
same,promoter activity interaction Z-score,[1]; [10],0.20427 ± 5.4e-05
same,promoter activity interaction Z-score,[1]; [11],0.0439 ± 0.28
same,promoter activity interaction Z-score,[1]; [12],0.0236 ± 0.74
same,promoter activity interaction Z-score,[1]; [13],0.389 ± 0.16
same,promoter activity interaction Z-score,[1]; [14],0.296 ± 0.26
same,promoter activity interaction Z-score,[1]; [15],0.0522 ± 0.49
same,promoter activity interaction Z-score,[1]; [16],-0.845 ± 0.54
same,promoter activity interaction Z-score,[1]; [17],0.554 ± 0.027
same,promoter activity interaction Z-score,[1]; [18],0.424 ± 0.19
same,promoter activity interaction Z-score,[1]; [19],0.541 ± 0.29
same,promoter activity interaction Z-score,[1]; [20],-1.07 ± 0.54
same,promoter activity interaction Z-score,[1]; [21],0.386 ± 0.14
same,promoter activity interaction Z-score,[1]; [22],0.958 ± 1.2
same,promoter activity interaction Z-score,[2]; [7],0.509 ± 0.54
same,promoter activity interaction Z-score,[2]; [8],0.0727 ± 0.038
same,promoter activity interaction Z-score,[2]; [9],-0.112 ± 0.21
same,promoter activity interaction Z-score,[2]; [10],-0.295 ± 0.22
same,promoter activity interaction Z-score,[2]; [11],-0.308 ± 0.46
same,promoter activity interaction Z-score,[2]; [12],-0.109 ± 0.1
same,promoter activity interaction Z-score,[2]; [13],0.00775 ± 0.06
same,promoter activity interaction Z-score,[2]; [14],-0.12048 ± 8.2e-05
same,promoter activity interaction Z-score,[2]; [15],-0.107 ± 0.47
same,promoter activity interaction Z-score,[2]; [16],-0.106 ± 0.01
same,promoter activity interaction Z-score,[2]; [17],-0.0738 ± 0.2
same,promoter activity interaction Z-score,[2]; [18],0.189 ± 0.27
same,promoter activity interaction Z-score,[2]; [19],0.291 ± 0.71
same,promoter activity interaction Z-score,[2]; [20],-0.2694 ± 0.0025
same,promoter activity interaction Z-score,[2]; [21],0.0565 ± 0.17
same,promoter activity interaction Z-score,[2]; [22],0.457 ± 0.16
same,promoter activity interaction Z-score,[3]; [7],0.86 ± 0.48
same,promoter activity interaction Z-score,[3]; [8],0.602 ± 0.034
same,promoter activity interaction Z-score,[3]; [9],0.184 ± 0.088
same,promoter activity interaction Z-score,[3]; [10],-0.129 ± 0.28
same,promoter activity interaction Z-score,[3]; [11],0.0844 ± 0.74
same,promoter activity interaction Z-score,[3]; [12],0.364 ± 0.24
same,promoter activity interaction Z-score,[3]; [13],0.973 ± 0.091
same,promoter activity interaction Z-score,[3]; [14],0.0417 ± 0.17
same,promoter activity interaction Z-score,[3]; [15],0.629 ± 1
same,promoter activity interaction Z-score,[3]; [16],0.255 ± 0.36
same,promoter activity interaction Z-score,[3]; [17],0.164 ± 0.52
same,promoter activity interaction Z-score,[3]; [18],0.389 ± 0.074
same,promoter activity interaction Z-score,[3]; [19],1.41 ± 0.49
same,promoter activity interaction Z-score,[3]; [20],0.484 ± 0.28
same,promoter activity interaction Z-score,[3]; [21],0.877 ± 0.67
same,promoter activity interaction Z-score,[3]; [22],1.71 ± 1.1
same,promoter activity interaction Z-score,[4]; [7],0.81 ± 0.04
same,promoter activity interaction Z-score,[4]; [8],0.716 ± 0.3
same,promoter activity interaction Z-score,[4]; [9],0.204 ± 0.64
same,promoter activity interaction Z-score,[4]; [10],0.581 ± 0.019
same,promoter activity interaction Z-score,[4]; [11],0.0509 ± 0.11
same,promoter activity interaction Z-score,[4]; [12],0.27 ± 0.26
same,promoter activity interaction Z-score,[4]; [13],-0.0366 ± 0.51
same,promoter activity interaction Z-score,[4]; [14],0.513 ± 0.74
same,promoter activity interaction Z-score,[4]; [15],0.553 ± 1.1
same,promoter activity interaction Z-score,[4]; [16],0.0526 ± 0.64
same,promoter activity interaction Z-score,[4]; [17],0.0577 ± 0.99
same,promoter activity interaction Z-score,[4]; [18],0.531 ± 0.43
same,promoter activity interaction Z-score,[4]; [19],-0.23 ± 0.084
same,promoter activity interaction Z-score,[4]; [20],-0.785 ± 0.17
same,promoter activity interaction Z-score,[4]; [21],-0.582 ± 0.73
same,promoter activity interaction Z-score,[4]; [22],-0.589 ± 0.59
same,promoter activity interaction Z-score,[5]; [7],0.148 ± 0.1
same,promoter activity interaction Z-score,[5]; [8],0.331 ± 0.014
same,promoter activity interaction Z-score,[5]; [9],0.202 ± 0.053
same,promoter activity interaction Z-score,[5]; [10],0.316 ± 0.0083
same,promoter activity interaction Z-score,[5]; [11],-0.237 ± 0.079
same,promoter activity interaction Z-score,[5]; [12],0.237 ± 0.021
same,promoter activity interaction Z-score,[5]; [13],0.217 ± 0.043
same,promoter activity interaction Z-score,[5]; [14],0.23 ± 0.076
same,promoter activity interaction Z-score,[5]; [15],0.0391 ± 0.054
same,promoter activity interaction Z-score,[5]; [16],0.244 ± 0.1
same,promoter activity interaction Z-score,[5]; [17],0.0504 ± 0.034
same,promoter activity interaction Z-score,[5]; [18],0.138 ± 0.2
same,promoter activity interaction Z-score,[5]; [19],-0.0707 ± 0.029
same,promoter activity interaction Z-score,[5]; [20],0.0916 ± 0.17
same,promoter activity interaction Z-score,[5]; [21],0.0849 ± 0.32
same,promoter activity interaction Z-score,[5]; [22],0.0804 ± 0.017
same,promoter activity interaction Z-score,[6]; [7],-0.169 ± 0.35
same,promoter activity interaction Z-score,[6]; [8],0.807 ± 0.31
same,promoter activity interaction Z-score,[6]; [9],0.395 ± 0.66
same,promoter activity interaction Z-score,[6]; [10],-0.505 ± 0.044
same,promoter activity interaction Z-score,[6]; [11],0.223 ± 1
same,promoter activity interaction Z-score,[6]; [12],0.212 ± 1.3
same,promoter activity interaction Z-score,[6]; [13],0.229 ± 0.18
same,promoter activity interaction Z-score,[6]; [14],0.282 ± 0.71
same,promoter activity interaction Z-score,[6]; [15],-0.594 ± 0.74
same,promoter activity interaction Z-score,[6]; [16],0.0618 ± 0.085
same,promoter activity interaction Z-score,[6]; [17],-0.255 ± 0.54
same,promoter activity interaction Z-score,[6]; [18],0.674 ± 0.27
same,promoter activity interaction Z-score,[6]; [19],-0.385 ± 0.39
same,promoter activity interaction Z-score,[6]; [20],-0.307 ± 0.67
same,promoter activity interaction Z-score,[6]; [21],0.0932 ± 0.95
same,promoter activity interaction Z-score,[6]; [22],0.0435 ± 0.33

# Reference: the supplement of paper PMC12282887
